From PubChem BioAssay
Calls of active or inactive are those of the source.

What was measured:
[1] = tested on: PRMT1 (protein arginine N-methyltransferase 1); assay: PRMT1 binders on small-molecule microarrays, primary screen, biochemical, small-molecule microarray, 635 nm fluorescence (AID 1088); conditions: small-molecule microarray binding, higher = more signal;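 also: binding of Prmt1 protein to compounds spotted on small-molecule microarray slides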
[2] = yeast growth modulation, basal conditions, primary screen, YJM789 clinical isolate, OD600, 24 h (AID 1089);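 also: growth of clinical yeast isolate S. cerevisiae YJM 789 seeded 1000 cells per well; test concentration not given here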; conditions: S. cerevisiae YJM789 growth, higher = more signal, called active from +8 up or from −8 down
[3] = fission yeast growth modulation, primary screen, strain 972, OD600, 24 h, no modulator (AID 1090);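 also: basal condition with compound alone and no growth modifier present; test concentration not given here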; conditions: S. pombe 972 growth, higher = more signal, called active from +8 up or from −8 down
[4] = S. cerevisiae growth modulation with rapamycin, primary screen, strain BY4716, OD600, 96 h (AID 1091); conditions: higher = more signal, called active from +8 up or from −8 down; also: test concentration not given here
[5] = target: Torsin-1A-interacting protein 2 (Homo sapiens) (UniProt Q8NFQ8); assay: LULL1 binders on small-molecule microarray, primary screen, cell lysate, human LULL1 lysate, 635/667 nm fluorescence (AID 1092); conditions: hLULL1 lysate binding, 635 nm fluorescence, higher = more signal;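 also: probe is lysate of COS7 cells overexpressing human LULL1; score merges per-feature 667 nm fluorescence with signal-to-noise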
Sequence of Torsin-1A-interacting protein 2 (Homo sapiens) (Q8NFQ8 whole entry, looked up): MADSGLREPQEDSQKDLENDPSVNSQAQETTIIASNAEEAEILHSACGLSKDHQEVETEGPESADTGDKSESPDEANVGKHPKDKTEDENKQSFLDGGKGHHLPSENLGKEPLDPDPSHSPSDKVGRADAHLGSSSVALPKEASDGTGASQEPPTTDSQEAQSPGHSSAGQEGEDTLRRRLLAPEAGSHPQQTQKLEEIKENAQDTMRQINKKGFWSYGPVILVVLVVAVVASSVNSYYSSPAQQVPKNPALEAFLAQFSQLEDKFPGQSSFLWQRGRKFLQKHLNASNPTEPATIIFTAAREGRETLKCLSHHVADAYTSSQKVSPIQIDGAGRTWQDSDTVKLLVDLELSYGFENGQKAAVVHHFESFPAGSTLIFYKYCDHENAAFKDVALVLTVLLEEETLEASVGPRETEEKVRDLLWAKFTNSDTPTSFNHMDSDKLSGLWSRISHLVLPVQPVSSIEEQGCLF

[6] = E. coli growth modulation, two-sided OD650, primary screen, E. coli filamentation project, strain DRC41, 24 h (AID 1093); conditions: OD650, 24 h, higher = more signal, called active from +8 up or from −8 down;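 also: MC1000 strain lacking acrAB efflux and sulA so SOS filamentation is blocked; test concentration not given here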
[7] = small-molecule microarray binders of probe aLefty2, primary screen, biochemical, biotinylated probe, 635/667 nm fluorescence (AID 1094); conditions: higher = more signal;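 also: score merges spot fluorescence near 667 nm with spot signal-to-noise ratio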
[8] = tested on: Noggin (protein binding on small-molecule microarray); assay: Noggin binders on small-molecule microarray, primary screen, biochemical, 635/667 nm fluorescence (AID 1095); conditions: 635 nm fluorescence, higher = more signal;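 also: score merges 667 nm feature fluorescence with signal to noise over triplicate slides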
[9] = target: Neurogenic locus notch homolog protein 3 (Homo sapiens) (UniProt Q9UM47); assay: NOTCH3 binders on small-molecule microarray, primary screen, biochemical, 635/667 nm fluorescence (AID 1096); conditions: NOTCH3 binding, 635 nm fluorescence, higher = more signal
Sequence of Neurogenic locus notch homolog protein 3 (Homo sapiens) (Q9UM47 whole entry, looked up): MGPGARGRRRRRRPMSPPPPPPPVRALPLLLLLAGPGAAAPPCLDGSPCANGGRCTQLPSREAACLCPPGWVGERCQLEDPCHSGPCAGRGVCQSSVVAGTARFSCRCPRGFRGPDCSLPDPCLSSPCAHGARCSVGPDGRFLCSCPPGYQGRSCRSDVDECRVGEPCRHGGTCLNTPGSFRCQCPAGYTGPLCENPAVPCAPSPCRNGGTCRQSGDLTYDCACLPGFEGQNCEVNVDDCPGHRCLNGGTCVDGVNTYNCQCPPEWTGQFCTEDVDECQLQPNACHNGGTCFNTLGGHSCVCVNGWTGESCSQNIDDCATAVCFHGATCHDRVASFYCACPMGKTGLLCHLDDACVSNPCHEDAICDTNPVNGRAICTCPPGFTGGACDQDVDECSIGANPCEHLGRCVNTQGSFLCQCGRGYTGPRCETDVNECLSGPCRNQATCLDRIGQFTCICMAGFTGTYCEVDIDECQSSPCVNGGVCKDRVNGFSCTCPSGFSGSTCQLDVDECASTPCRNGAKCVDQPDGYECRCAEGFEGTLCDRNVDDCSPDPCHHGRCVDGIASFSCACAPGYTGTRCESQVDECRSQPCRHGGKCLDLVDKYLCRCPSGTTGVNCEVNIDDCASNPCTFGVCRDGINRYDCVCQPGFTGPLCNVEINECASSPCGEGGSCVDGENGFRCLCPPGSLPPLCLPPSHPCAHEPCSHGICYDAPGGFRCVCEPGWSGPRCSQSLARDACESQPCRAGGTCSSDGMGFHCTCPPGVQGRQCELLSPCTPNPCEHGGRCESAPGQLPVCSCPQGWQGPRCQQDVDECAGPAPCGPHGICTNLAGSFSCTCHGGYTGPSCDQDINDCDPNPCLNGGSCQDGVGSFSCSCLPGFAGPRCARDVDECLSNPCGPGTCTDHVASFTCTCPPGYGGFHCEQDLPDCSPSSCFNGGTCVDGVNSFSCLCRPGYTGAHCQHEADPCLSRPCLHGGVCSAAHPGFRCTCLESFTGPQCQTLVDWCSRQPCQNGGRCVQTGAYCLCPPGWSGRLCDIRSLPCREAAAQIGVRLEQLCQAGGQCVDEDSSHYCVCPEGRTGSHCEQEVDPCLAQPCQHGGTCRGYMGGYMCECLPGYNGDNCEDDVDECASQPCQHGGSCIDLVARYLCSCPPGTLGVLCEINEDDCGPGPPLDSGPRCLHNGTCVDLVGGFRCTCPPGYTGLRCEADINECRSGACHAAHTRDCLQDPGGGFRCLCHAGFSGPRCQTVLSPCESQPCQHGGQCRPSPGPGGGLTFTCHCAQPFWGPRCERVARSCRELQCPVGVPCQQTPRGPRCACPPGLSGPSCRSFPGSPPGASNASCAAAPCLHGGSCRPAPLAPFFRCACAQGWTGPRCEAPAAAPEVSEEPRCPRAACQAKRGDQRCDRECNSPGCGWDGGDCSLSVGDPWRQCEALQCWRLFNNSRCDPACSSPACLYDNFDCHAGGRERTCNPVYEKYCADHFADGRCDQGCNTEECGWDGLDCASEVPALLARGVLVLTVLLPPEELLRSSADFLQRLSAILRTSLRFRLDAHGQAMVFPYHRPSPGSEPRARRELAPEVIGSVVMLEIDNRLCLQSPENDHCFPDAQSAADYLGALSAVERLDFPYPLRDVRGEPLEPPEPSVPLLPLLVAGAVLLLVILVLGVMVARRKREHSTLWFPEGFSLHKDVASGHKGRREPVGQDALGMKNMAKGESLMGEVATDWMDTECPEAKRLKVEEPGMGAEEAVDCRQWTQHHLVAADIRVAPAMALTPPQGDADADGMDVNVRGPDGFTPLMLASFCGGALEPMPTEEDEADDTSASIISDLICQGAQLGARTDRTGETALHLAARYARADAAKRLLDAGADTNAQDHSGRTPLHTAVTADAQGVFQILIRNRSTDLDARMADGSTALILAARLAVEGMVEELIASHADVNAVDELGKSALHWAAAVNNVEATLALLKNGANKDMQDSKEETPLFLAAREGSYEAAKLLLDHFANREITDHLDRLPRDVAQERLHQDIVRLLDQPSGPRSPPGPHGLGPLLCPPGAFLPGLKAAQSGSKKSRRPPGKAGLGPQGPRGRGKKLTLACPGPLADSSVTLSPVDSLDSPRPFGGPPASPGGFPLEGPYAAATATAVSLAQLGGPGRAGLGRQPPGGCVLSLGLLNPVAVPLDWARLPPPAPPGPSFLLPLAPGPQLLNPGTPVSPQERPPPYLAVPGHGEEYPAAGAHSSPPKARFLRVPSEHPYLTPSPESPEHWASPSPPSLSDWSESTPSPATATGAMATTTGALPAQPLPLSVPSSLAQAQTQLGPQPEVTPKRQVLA

[10] = small-molecule microarray binders of probe aEGFR, primary screen, biochemical, biotinylated probe, 635/667 nm fluorescence (AID 1097); conditions: higher = more signal;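 also: probe is a biotinylated anti-EGFR antibody binding compounds printed on slides; score combines fluorescence near 667 nm and signal to noise of each spot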
[11] = tested on: Plasmodium falciparum Sir2 (PF13_0152, Sir2A); assay: pfSir2 binders on small-molecule microarrays, primary screen, biochemical, small-molecule microarray, 635 nm fluorescence (AID 1098); conditions: small-molecule microarray binding, fluorescence 635 nm; higher = more signal;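 also: score merges spot fluorescence intensity with its signal-to-noise ratio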
[12] = small-molecule microarray binders of probe aDKK1, primary screen, biochemical, biotinylated probe, 635/667 nm fluorescence (AID 1099); conditions: higher = more signal;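 also: score merges 667nm spot fluorescence with signal to noise across triplicate slides; reference of the scale not given here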
[13] = small-molecule microarray binders of probe aCHRDL2, primary screen, biochemical, biotinylated probe, 635/667 nm fluorescence (AID 1100); conditions: higher = more signal
[14] = splicing luciferase reporter signal modulators, primary screen, spliceosome inhibition project, cell-based, HEK293, splice +/- reporter (AID 1101); conditions: luminescence, 24 h, higher = more signal, called active from +8 up or from −8 down;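 also: HEK293 cells carrying a splicing-competent luciferase reporter gene; test concentration not given here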
[15] = target: Fibroblast growth factor 10 (Homo sapiens) (UniProt O15520); assay: FGF10 binders on small-molecule microarrays, primary screen, biochemical, small-molecule microarray, 635 nm fluorescence (AID 1102); conditions: FGF10 binding, fluorescence 635 nm, higher = more signal
Sequence of Fibroblast growth factor 10 (Homo sapiens) (O15520 whole entry, looked up): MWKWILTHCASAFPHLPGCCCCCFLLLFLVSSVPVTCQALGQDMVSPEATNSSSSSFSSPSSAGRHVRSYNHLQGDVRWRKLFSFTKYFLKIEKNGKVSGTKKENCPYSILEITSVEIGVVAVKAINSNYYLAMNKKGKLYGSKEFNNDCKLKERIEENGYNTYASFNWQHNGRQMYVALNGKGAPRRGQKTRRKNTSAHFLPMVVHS

[16] = tested on: glycogen synthase kinase-3 (GSK3A per assay name; protocol says GSK3B); assay: GSK3 binders on small-molecule microarrays, primary screen, biochemical, small-molecule microarray, 635 nm fluorescence, GSK3A (AID 1103); conditions: small-molecule microarray binding, fluorescence 635 nm; higher = more signal; also: the record names both GSK3A and GSK3B
[17] = target: Epidermal growth factor receptor (Homo sapiens) (UniProt P00533); assay: EGFR binders on small-molecule microarrays, primary screen, biochemical, small-molecule microarray, 635 nm fluorescence (AID 1104); conditions: EGFR binding, higher = more signal;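 also: score merges 667 nm emission intensity with spot signal to noise over triplicate slides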
Sequence of Epidermal growth factor receptor (Homo sapiens) (P00533 whole entry, looked up): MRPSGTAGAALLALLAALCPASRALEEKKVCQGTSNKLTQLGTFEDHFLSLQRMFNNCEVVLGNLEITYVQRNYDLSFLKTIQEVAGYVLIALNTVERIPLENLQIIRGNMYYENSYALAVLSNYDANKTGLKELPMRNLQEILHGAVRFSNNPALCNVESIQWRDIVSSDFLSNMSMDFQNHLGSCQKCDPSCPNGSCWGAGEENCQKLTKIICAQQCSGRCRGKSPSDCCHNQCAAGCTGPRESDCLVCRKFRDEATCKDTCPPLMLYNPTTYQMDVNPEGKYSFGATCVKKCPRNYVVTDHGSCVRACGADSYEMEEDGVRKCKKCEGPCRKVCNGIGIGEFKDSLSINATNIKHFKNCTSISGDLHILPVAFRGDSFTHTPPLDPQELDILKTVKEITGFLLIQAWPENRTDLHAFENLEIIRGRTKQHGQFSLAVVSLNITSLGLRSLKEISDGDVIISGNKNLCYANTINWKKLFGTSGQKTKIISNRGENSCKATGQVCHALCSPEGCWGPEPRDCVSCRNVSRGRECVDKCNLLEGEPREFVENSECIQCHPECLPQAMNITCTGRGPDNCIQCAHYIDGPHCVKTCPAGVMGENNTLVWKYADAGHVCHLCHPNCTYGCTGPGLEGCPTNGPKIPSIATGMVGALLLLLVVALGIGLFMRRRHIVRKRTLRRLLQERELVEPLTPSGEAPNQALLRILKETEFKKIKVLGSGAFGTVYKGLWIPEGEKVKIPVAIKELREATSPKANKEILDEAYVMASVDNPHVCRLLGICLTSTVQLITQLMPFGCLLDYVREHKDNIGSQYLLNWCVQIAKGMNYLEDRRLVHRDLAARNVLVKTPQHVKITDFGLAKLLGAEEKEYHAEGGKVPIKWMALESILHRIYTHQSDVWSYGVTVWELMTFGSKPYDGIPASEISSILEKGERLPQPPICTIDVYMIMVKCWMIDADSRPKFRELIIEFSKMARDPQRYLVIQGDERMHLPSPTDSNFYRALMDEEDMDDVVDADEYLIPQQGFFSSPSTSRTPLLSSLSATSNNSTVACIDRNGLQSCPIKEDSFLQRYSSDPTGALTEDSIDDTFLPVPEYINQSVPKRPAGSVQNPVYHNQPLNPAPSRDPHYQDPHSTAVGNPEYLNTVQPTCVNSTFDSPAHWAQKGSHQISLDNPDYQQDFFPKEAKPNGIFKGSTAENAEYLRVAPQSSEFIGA

[18] = target: Follistatin-related protein 3 (Homo sapiens) (UniProt O95633); assay: FSTL3 binders on small-molecule microarrays, primary screen, biochemical, small-molecule microarray, 635 nm fluorescence (AID 1105); conditions: FSTL3 binding, higher = more signal;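 also: score merges emission near 667 nm and signal to noise per printed spot across three slides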
Sequence of Follistatin-related protein 3 (Homo sapiens) (O95633 whole entry, looked up): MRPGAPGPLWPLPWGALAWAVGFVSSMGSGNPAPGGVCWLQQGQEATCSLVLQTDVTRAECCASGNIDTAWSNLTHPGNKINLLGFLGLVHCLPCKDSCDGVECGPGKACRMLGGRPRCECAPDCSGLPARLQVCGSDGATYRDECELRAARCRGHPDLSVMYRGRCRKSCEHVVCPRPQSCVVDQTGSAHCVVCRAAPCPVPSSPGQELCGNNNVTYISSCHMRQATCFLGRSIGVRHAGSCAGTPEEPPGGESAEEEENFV

[19] = target: Dickkopf-related protein 1 (Homo sapiens) (UniProt O94907); assay: DKK1 binders on small-molecule microarrays, primary screen, biochemical, small-molecule microarray, 635 nm fluorescence scan (AID 1106); conditions: DKK1 binding, higher = more signal;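 also: score merges emission near 667 nm with signal to noise over three replicate slides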
Sequence of Dickkopf-related protein 1 (Homo sapiens) (O94907 whole entry, looked up): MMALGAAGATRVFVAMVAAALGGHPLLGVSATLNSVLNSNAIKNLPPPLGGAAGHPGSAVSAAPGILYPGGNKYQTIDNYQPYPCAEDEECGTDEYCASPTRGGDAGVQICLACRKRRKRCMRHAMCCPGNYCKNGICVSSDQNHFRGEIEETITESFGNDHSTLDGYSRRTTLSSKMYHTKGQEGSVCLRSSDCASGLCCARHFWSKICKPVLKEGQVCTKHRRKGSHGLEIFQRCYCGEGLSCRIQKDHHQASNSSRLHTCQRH

[20] = tested on: Inhibin beta A chain (activin A); assay: INHBA (activin A) binders on microarrays, primary screen, biochemical, small-molecule microarray, 635 nm fluorescence scan (AID 1107); conditions: small-molecule microarray binding, higher = more signal;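 also: mouse activin A protein probed at 4.33 µg/mL on printed slides; score merges bound-protein fluorescence near 667 nm with spot signal-to-noise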

COc1cccc(C)c1NC(=O)O[C@H]1[C@H](OC(=O)Nc2ccccc2-c2ccccc2)[C@H](OC(=O)Nc2ccccc2-c2ccccc2)[C@@H](OC)O[C@@H]1CO
composite z-score [1]: 1.54
z-score [2]: 1.24 (inactive)
z-score [3]: 0.671 (inactive)
z-score [4]: 5.69 (inactive)
composite z-score [5]: 3.18
z-score [6]: 0.0918 (inactive)
composite z-score [7]: 0.225
composite z-score [8]: 1.14
composite z-score [9]: 1.07
composite z-score [10]: -0.0824
composite z-score [11]: 0.861
composite z-score [12]: 0.796
composite z-score [13]: 0.549
z-score [14]: 0.118 (inactive)
composite z-score [15]: 1.18
composite z-score [16]: 1.33
composite z-score [17]: 0.649
composite z-score [18]: 1.3
composite z-score [19]: 0.717
composite z-score [20]: 0.729

COc1ccc(CCNC(=O)[C@@]2(Cc3ccccc3I)c3ccccc3C(=O)N(C3CCCCC3)[C@H]2c2ccc(CO)cc2)cc1
composite z-score [1]: 1.36
z-score [2]: -2.01 (inactive)
z-score [3]: -1.81 (inactive)
z-score [4]: -0.742 (inactive)
composite z-score [5]: 2.3
z-score [6]: -1.41 (inactive)
composite z-score [7]: -0.0176
composite z-score [8]: -0.275
composite z-score [9]: 0.566
composite z-score [10]: -0.115
composite z-score [11]: 1.41
composite z-score [12]: 0.0563
composite z-score [13]: 0.58
z-score [14]: -1.17 (inactive)
composite z-score [15]: -0.277
composite z-score [16]: 0.302
composite z-score [17]: -0.354
composite z-score [18]: 0.123
composite z-score [19]: -0.41
composite z-score [20]: 0.272

COC(=O)[C@@]1(Cc2ccc(F)cc2)[C@H]2c3cc(C(=O)N(C)C)n(CCc4ccc(OC)c(Br)c4)c3C[C@H]2CN1C(=O)c1ccccc1
composite z-score [1]: -0.0641
z-score [2]: -0.309 (inactive)
z-score [3]: -1.09 (inactive)
z-score [4]: -0.122 (inactive)
composite z-score [5]: 2.52
z-score [6]: -1.29 (inactive)
composite z-score [7]: 0.768
composite z-score [8]: 0.716
composite z-score [9]: 0.346
composite z-score [10]: 0.557
composite z-score [11]: 0.514
composite z-score [12]: 1.1
composite z-score [13]: 0.732
z-score [14]: 1.6 (inactive)
composite z-score [15]: 0.856
composite z-score [16]: 0.182
composite z-score [17]: -0.086
composite z-score [18]: 0.145
composite z-score [19]: -0.257
composite z-score [20]: 1.01

COc1cc2c(cc1O)C=[N+](Cc1sc3ccccc3c1Cl)CC2
composite z-score [1]: 0.286
z-score [2]: -1.02 (inactive)
z-score [3]: -15.5 (active)
z-score [4]: -1.31 (inactive)
composite z-score [5]: -0.0121
z-score [6]: 0.461 (inactive)
composite z-score [7]: 0.0216
composite z-score [8]: 0.346
composite z-score [9]: -0.119
composite z-score [10]: -0.126
composite z-score [11]: 0.209
composite z-score [12]: 0.0295
composite z-score [13]: 0.494
z-score [14]: 0.134 (inactive)
composite z-score [15]: -0.0275
composite z-score [16]: 0.0717
composite z-score [17]: 0.454
composite z-score [18]: -0.0687
composite z-score [19]: 0.396
composite z-score [20]: 1.19

Cc1ccc(S[C@]2(C(=O)NC(C)C)CC(=O)N(Cc3cc(C(F)(F)F)cc(C(F)(F)F)c3)[C@@H]2c2ccc(CO)cc2)cc1
composite z-score [1]: -0.44
z-score [2]: -0.637 (inactive)
z-score [3]: -1.03 (inactive)
z-score [4]: -0.864 (inactive)
composite z-score [5]: 0.47
z-score [6]: -0.0937 (inactive)
composite z-score [7]: -0.117
composite z-score [8]: -1.27
composite z-score [9]: -1.27
composite z-score [10]: -0.302
composite z-score [11]: 1.45
composite z-score [12]: -0.227
composite z-score [13]: 0.675
z-score [14]: 0.681 (inactive)
composite z-score [15]: -0.671
composite z-score [16]: -1.27
composite z-score [17]: -1.48
composite z-score [18]: -1.57
composite z-score [19]: -1.5
composite z-score [20]: -0.403

CCCCCN1CC=CC23O[C@@H]4/C=C\CCCOC(=O)C4[C@H]2C(=O)N(C(C)CO)[C@@H]3C1=O (stereo not given in full)
composite z-score [1]: 1.14
z-score [2]: -0.145 (inactive)
z-score [3]: -1.52 (inactive)
z-score [4]: -0.744 (inactive)
composite z-score [5]: 1.86
z-score [6]: 0.815 (inactive)
composite z-score [7]: -0.125
composite z-score [8]: -1.33
composite z-score [9]: -0.365
composite z-score [10]: -0.213
composite z-score [11]: 2.01
composite z-score [12]: -0.339
composite z-score [13]: 0.525
z-score [14]: 0.1 (inactive)
composite z-score [15]: -1.43
composite z-score [16]: -1
composite z-score [17]: -1.07
composite z-score [18]: -0.706
composite z-score [19]: -0.964
composite z-score [20]: -0.57

CC(C)[Si]1(C(C)C)OCc2cc(-c3ccc(-c4ccc(Cl)c(Cl)c4)o3)nc(-c3ccccc3)c21
composite z-score [1]: -0.715
z-score [2]: 0.0932 (inactive)
z-score [3]: -1.39 (inactive)
z-score [4]: 0.265 (inactive)
composite z-score [5]: -1.75
z-score [6]: -0.184 (inactive)
composite z-score [7]: -0.0803
composite z-score [8]: -0.401
composite z-score [9]: -0.444
composite z-score [10]: -0.316
composite z-score [11]: 1.33
composite z-score [12]: -0.0755
composite z-score [13]: 0.724
z-score [14]: 0.14 (inactive)
composite z-score [15]: -1.08
composite z-score [16]: -1.22
composite z-score [17]: -1.84
composite z-score [18]: -1.04
composite z-score [19]: -1.32
composite z-score [20]: 1.05

CC(C)N1C(=O)c2ccccc2[C@@H](C(=O)NCCN2CCOCC2)[C@@H]1c1ccc(CO)cc1
composite z-score [1]: -1.01
z-score [2]: 0.696 (inactive)
z-score [3]: 0.098 (inactive)
z-score [4]: 0.673 (inactive)
composite z-score [5]: 0.518
z-score [6]: -0.589 (inactive)
composite z-score [7]: -0.0613
composite z-score [8]: -0.465
composite z-score [9]: -0.616
composite z-score [10]: -0.212
composite z-score [11]: -0.256
composite z-score [12]: -0.005
composite z-score [13]: 0.917
z-score [14]: -0.141 (inactive)
composite z-score [15]: -2.1
composite z-score [16]: -1.05
composite z-score [17]: -1.85
composite z-score [18]: -1.01
composite z-score [19]: -1.19
composite z-score [20]: -0.0564

C=CCOC(=O)[C@@]1(Cc2ccccc2)C[C@H]2CO[C@H](c3ccc(OC)cc3)N2C1=O
composite z-score [1]: 0.262
z-score [2]: -2.65 (inactive)
z-score [3]: -3.58 (inactive)
z-score [4]: 0.0326 (inactive)
composite z-score [5]: 0.317
z-score [6]: 0.1 (inactive)
composite z-score [7]: -0.126
composite z-score [8]: 0.224
composite z-score [9]: 0.408
composite z-score [10]: -0.15
composite z-score [11]: 0.335
composite z-score [12]: -0.0298
composite z-score [13]: -0.0084
z-score [14]: -0.543 (inactive)
composite z-score [15]: 0.25
composite z-score [16]: -0.0535
composite z-score [17]: 0.201
composite z-score [18]: 0.2
composite z-score [19]: 0.286
composite z-score [20]: 0.351

CN(C)C(=O)[C@]1(CCC(=O)OC(C)(C)C)N=C(c2ccc(OCCCO)cc2)O[C@@H]1c1ccccc1CN=[N+]=[N-]
composite z-score [1]: 1.18
z-score [2]: -0.299 (inactive)
z-score [3]: -1.65 (inactive)
z-score [4]: -0.619 (inactive)
composite z-score [5]: 3.81
z-score [6]: 0.682 (inactive)
composite z-score [7]: 0.0987
composite z-score [8]: 0.717
composite z-score [9]: -0.162
composite z-score [10]: -0.149
composite z-score [11]: 1.45
composite z-score [12]: -0.594
composite z-score [13]: 1.08
z-score [14]: -0.561 (inactive)
composite z-score [15]: 0.518
composite z-score [16]: 0.7
composite z-score [17]: 0.195
composite z-score [18]: 0.47
composite z-score [19]: -0.396
composite z-score [20]: 0.418
